# Measurements as given in PMC5540273 (PLoS ONE, 2017).
# Assays:
# Conditions in all cases: concentration: 1 μM, replicates: in singlicate; n = 1
# QSK = tested on: QSK
# RAF1 = tested on: RAF1
# RET = tested on: RET
# RIOK1 = tested on: RIOK1
# RIOK2 = tested on: RIOK2
# RIOK3 = tested on: RIOK3
# RIPK1 = tested on: RIPK1
# RIPK2 = tested on: RIPK2
# RIPK4 = tested on: RIPK4
# RIPK5 = tested on: RIPK5
# 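Note: KINOMEscan kinase panel screen.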
Compound,%Inh (QSK) [%],%Inh (RAF1) [%],%Inh (RET) [%],%Inh (RIOK1) [%],%Inh (RIOK2) [%],%Inh (RIOK3) [%],%Inh (RIPK1) [%],%Inh (RIPK2) [%],%Inh (RIPK4) [%],%Inh (RIPK5) [%]
Fc1cc(Cl)ccc1Nc1ccnc2cc(I)ccc12 [GW551191],37,10,53,31,0,19,0,67,12,0
CCn1c(-c2ccccn2)nc2cnccc21 [SB-736398],0,18,24,4,0,0,0,0,15,0
O=C(Nc1n[nH]c2cc(-c3cccc(F)c3F)ccc12)C1CC1 [SB-733894],26,12,0,47,0,52,72,0,18,31
